Compounds with a hit are over-represented: about 1.8% of the library has one in this group of screens.
MLL AF4-AF9 inh – MLL-AF4/AF9 protein interaction inhibition; AID 651704; inhibition, % at 10 µM; P42568; actives 0.47% (n = 350,000); AlphaScreen, biotin-AF4 peptide binding to FLAG-AF9;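 active means every replicate reaching a set inhibition limit, whatever the replicate mean, cut at about 25% in these data; inconclusive means mean inhibition reaches that limit but some replicates miss it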;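 further: 0% = plate neutral control median and 100% = total signal loss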
ERp5 inh – ERp5 (human) disulfide isomerase inhibition; ERp5 insulin aggregation, absorbance 650 nm, 90 min; AID 651711; inhibition, % at 9.99 µM; actives 0.05% (n = 350,000); Q15084;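 active means mean replicate inhibition above about 25%, with every replicate also reaching it, limit read from the data, passing the limit was not always enough; inconclusive means only one of those two criteria met; inactive means neither criterion met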
PDI turbidity – inhibitors of human protein disulfide isomerase; P07237; inhibition, % at 10 µM; PDI insulin aggregation turbidity, A650, 90 min; actives 0.052% (n = 350,000);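 active means mean inhibition across replicates of 30% or more, whatever share of single replicates reach that level; inconclusive means mean inhibition below 30% while every single replicate reaches 30%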
Target sequence (P07237 whole entry, looked up): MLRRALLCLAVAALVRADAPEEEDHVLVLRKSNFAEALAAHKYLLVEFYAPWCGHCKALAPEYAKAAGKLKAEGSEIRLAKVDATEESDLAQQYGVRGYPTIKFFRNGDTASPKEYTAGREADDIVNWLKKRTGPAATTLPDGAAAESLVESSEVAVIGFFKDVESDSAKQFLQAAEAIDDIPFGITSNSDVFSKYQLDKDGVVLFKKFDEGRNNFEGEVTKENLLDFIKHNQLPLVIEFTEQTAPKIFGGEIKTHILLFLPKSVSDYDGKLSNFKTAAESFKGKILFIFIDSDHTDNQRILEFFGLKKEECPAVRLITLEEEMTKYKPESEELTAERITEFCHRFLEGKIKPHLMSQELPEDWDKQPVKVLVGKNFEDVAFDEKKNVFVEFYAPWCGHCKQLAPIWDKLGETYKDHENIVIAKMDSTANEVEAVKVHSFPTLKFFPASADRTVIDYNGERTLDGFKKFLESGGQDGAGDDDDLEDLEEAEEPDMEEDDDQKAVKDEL
DENV2 CPE rescue – protects cells from dengue virus 2 cytopathic effect. DENV2-infected cells, cytopathic effect rescue, plate reader. CPE inhibition, % at 9.99 µM. actives 1.7% (n = 350,000). AID 651640; in the data active means CPE inhibition above about 20%, passing the limit was not always enough; inconclusive means no clear call, values can overlap the other calls; tested in BHK-21 cells;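 further: 0% = median of neutral control wells and 100% = median of positive control wells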
ERAP1 HTS inh – blocks human ERAP1 aminopeptidase activity | Q9NZ08 | recombinant ERAP1, Leu-AMC fluorescence, 60 min | inhibition, % at 10.7 µM | actives 0.15% (n = 340,000) | AID 652197;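 active means mean replicate inhibition of at least 30%, or all replicates individually reaching that 30% level; inactive means mean below 30% and not every replicate reaching it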;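 further: 0% = neutral control wells and 100% = L-leucinethiol positive control wells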
Numbers without * were called inactive; u = inconclusive; x = not tested or not shown.

SMILES | MLL AF4-AF9 inh | ERp5 inh | PDI turbidity | DENV2 CPE rescue | ERAP1 HTS inh
COc1ccc2c3c([nH]c2c1)[C@H](CO)N(Cc1cc(F)ccc1F)CC31CN(C)C1 | 2 | 4 | x | 13 | 40*
Cc1ccc(NC(=O)CCN2CCN(CCO)CC2)cc1Br | -1 | 1 | x | 20* | 1
CN1CCN(C(=O)CCN2C(=O)/C(=C/c3cccc(Br)c3)SC2=S)CC1 | 4 | 2 | -1 | 1 | 3
CO[C@H]1CN(C)C(=O)c2cc(NC(=O)c3ccc(-c4ccccc4)cc3)ccc2OC[C@@H](C)NC[C@@H]1C | 7 | 6 | x | 2 | -2
Cc1ccc(S(=O)(=O)Nc2ccc3c(c2)C(=O)N([C@@H](C)CO)C[C@H](C)[C@H](CN(C)C(=O)c2ccncc2)OCCCC[C@@H](C)O3)cc1 | x | x | x | 0 | x
C[C@@H]1CN([C@H](C)CO)C(=O)c2cccc(NC(=O)c3ccncc3)c2O[C@H]1CN(C)Cc1ccccc1 | 2 | -2 | x | 5 | 0
O=[N+]([O-])c1ccc(CNc2ccc(Cl)cc2)s1 | 30* | 1 | -30 | 1 | 3
CCCN1C[C@H](C)[C@H](OC)CN(C)C(=O)c2ccc(NC(=O)CC(F)(F)F)cc2OC[C@@H]1C | -3 | -3 | x | 33* | -1
CC(=O)Nc1cc(-c2cccc(NS(C)(=O)=O)c2)cn2c(-c3cccc(C(C)=O)c3)cnc12 | -2 | 2 | -1 | 33* | 3
C[C@@H]1CN([C@@H](C)CO)C(=O)c2cc(NC(=O)Nc3ccccc3)ccc2O[C@H]1CN(C)Cc1ccc(C(F)(F)F)cc1 | 1 | 1 | x | 21* | -5
CCCCOc1ccc(C(=O)NN2CCOCC2)cc1 | -3 | -6 | -13 | 9 | 1
CCCNC(=O)Nc1ccc2c(c1)OC[C@@H](C)N(Cc1ccc(-c3ccccn3)cc1)C[C@@H](C)[C@H](OC)CN(C)C2=O | 3 | 14 | x | 2 | 1
CC(=O)c1c(C)[nH]c(C(=O)NNC(=O)COc2cc(C)cc(C)c2)c1C | 2 | 14 | 0 | 33* | 0
CN1c2ccc(-c3ccccc3F)cc2[C@H]2[C@H](CCN2S(=O)(=O)c2ccccc2)[C@@H]1CO | 0 | 3 | x | 21* | -1
O=C(C1CCCCC1)N1C[C@H](O)[C@@H](n2cc(C3CC3)nn2)C[C@@H]1c1ccccc1 | -5 | -2 | -3 | 86* | -4
O=C(C[C@@H]1C=C[C@@H](NC(=O)Nc2cc(F)ccc2F)[C@@H](CO)O1)NCc1ccc2c(c1)OCO2 | -1 | 2 | x | 2 | 1
COc1ccc(NC(=O)N(C)C[C@@H]2Oc3c(NS(=O)(=O)c4cccs4)cccc3C(=O)N([C@H](C)CO)C[C@@H]2C)cc1 | 0 | 11 | x | -10 | 0
COc1ccc2c(c1)/C(=C/c1cc(OC)c(OC)c(OC)c1)C(=O)N2 | -3 | 1 | 0 | 29* | 3
C[C@H](CO)N1C[C@H](C)[C@@H](CN(C)S(=O)(=O)c2ccc(Cl)cc2)Oc2ccc(NC(=O)C3CC3)cc2CC1=O | -1 | 2 | x | 30* | -3
C[C@@H]1CN([C@@H](C)CO)C(=O)c2cc(NC(=O)c3ccccc3)ccc2O[C@@H](C)CCCCO[C@@H]1CN(C)C(=O)Nc1ccccc1 | 1 | 7 | x | 4 | 1
Cc1ccccc1OCC(=O)Nc1ccc(N2CCOCC2)cc1N1CCOCC1 | 10 | -3 | 5 | 3 | 2
Cc1ccc(S(=O)(=O)N(C)C[C@H]2Oc3c(NS(=O)(=O)c4ccc(Cl)cc4)cccc3C(=O)N([C@@H](C)CO)C[C@H]2C)cc1 | 0 | -5 | x | 74* | 1
CC(C)NC(=O)N1Cc2cc(C(=O)NC3CCCC3)nc(-c3cccc(-c4cccnc4)c3)c2[C@H]1CCO | 15 | 4 | x | 6 | 3
CC(C)c1ccc(NC(=O)[C@H](NC(=O)[C@@H]2Cc3ccccc3CN2)c2ccccc2)cc1 | 0 | 3 | 8 | 57* | 1
O=S1(=O)N[C@@H](Cc2ccccc2)COc2cc(N3CCOCC3)ccc21 | -2 | 1 | x | 54* | -7
SMILES | MLL AF4-AF9 inh | ERp5 inh | PDI turbidity | DENV2 CPE rescue | ERAP1 HTS inh
CCCC(=O)Nc1ccc2c(c1)C(=O)N(C)C[C@@H](OC)[C@H](C)CN(C(=O)CN1CCOCC1)[C@H](C)CO2 | -2 | -1 | x | 2 | 7
CC(Sc1ccccn1)C(=O)Nc1ccc2c(c1)OCO2 (stereo unspecified) | -3 | 0 | 3 | -1 | -1
C#CCOCCOCCOCCNc1nc(N2CCN(C(=O)C(Cc3cc4ccccc4[nH]3)n3cc(C(N)C(C)CC)nn3)CC2)nc(N2CCN(C(=O)C(Cc3cc4ccccc4[nH]3)n3cc(C(N)C(C)CC)nn3)CC2)n1 (stereo unspecified) | x | x | 55* | x | x
C=CCN1CCc2c(cc(O)c(O)c2Cl)C(c2ccccc2)C1 (stereo unspecified) | 52* | -1 | 19 | 5 | -1
C[C@@H]1CN([C@@H](C)CO)C(=O)c2cc(NC(=O)C3CC3)ccc2O[C@H]1CN(C)Cc1ccc(Oc2ccccc2)cc1 | 6 | 0 | x | 33* | -1
N#Cc1nc(COc2ccccc2Cl)oc1N1CCCCCC1 | 9 | -5 | 1 | -4 | 5
COCCNC(=O)C[C@@H]1CC[C@@H]2[C@@H](COc3ccc(NC(=O)Nc4ccccc4)cc3C(=O)N2C)O1 | -1 | -2 | x | 0 | 1
CCC(=O)N1C[C@H](O)COC[C@@H]2O[C@H](CC(=O)NCc3cc(F)cc(F)c3)CC[C@H]21 | -14 | 1 | x | 1 | 1
Cc1ccccc1-c1ccc([C@H]2[C@@H](CO)N3CCCCN(C(=O)CN4CCOCC4)C[C@H]23)cc1 | -3 | 7 | x | -6 | 4
O=C(c1ccncc1)N1CC2(C1)[C@H](c1ccccc1)[C@@H](CO)N2CC1CCOCC1 | -2 | 1 | x | 73* | -5
O=C(CC(F)(F)F)N1C[C@@H]2[C@H](c3ccccc31)[C@@H](CO)N2C(=O)CN1CCOCC1 | 1 | 2 | x | 53* | -5
O=C(Nc1ccn(CCCN2CCN(c3ncccn3)CC2)c(=O)n1)OCc1ccccc1 | 7 | -6 | -6 | 6 | -8
CC(C)NC(=O)Nc1ccc2c(c1)C(=O)N([C@H](C)CO)C[C@@H](C)[C@@H](CN(C)Cc1ccc(C(F)(F)F)cc1)OCCCC[C@@H](C)O2 | 1 | -4 | x | 42* | 2
O=C1NC[C@H](CCCCN2C[C@H](Cc3ccc(O)cc3)N(CCC3CCCCC3)C(=O)C2=O)N(CC2CCCCC2)C1=O | 7 | 2 | x | 7 | x
C[C@@H]1CN([C@@H](C)CO)S(=O)(=O)c2ccc(C#CCN(C)C)cc2O[C@H]1CN(C)Cc1ccccc1 | 13 | 6 | x | 24* | -2
CS(=O)(=O)Nc1ccc2c(c1)[C@@H]1C[C@@H](CC(=O)N3CCCCC3)O[C@H](CO)[C@@H]1O2 | x | x | x | 17 | x
CCC(=O)N1CC2(CN(Cc3ccc(Cl)cc3)C2)c2c(n(C)c3cc(OC)ccc23)[C@@H]1CO | 38* | 1 | x | -8 | -4
COc1cccc(-c2ccc3c(c2)[C@@H]2[C@@H](CCN2C(=O)c2cccc(F)c2)[C@@H](CO)N3)c1 | 6 | -2 | x | 28* | 3
CN(C)Cc1csc(NC(=O)Nc2cccc(Cl)c2)n1 | 6 | -1 | 7 | -1 | -4
COc1ccc(S(=O)(=O)N(C)C[C@@H]2Oc3ncccc3C(=O)N([C@H](C)CO)C[C@@H]2C)cc1 | -5 | 0 | x | 7 | 42*
CCCC1CC(CCc2ccccc2)OS(=O)(=O)N1 (stereo unspecified) | -5 | 0 | -2 | 40* | -2
